Data reported in the supplement of paper PMC7866885, “A novel bicyclic 2,4-diaminopyrimidine inhibitor of Streptococcus suis dihydrofolate reductase” (PeerJ, 2021).
± gives the standard deviation.

System: Streptococcus suis HE06
Assay: percent growth relative to DMSO control; higher = less growth inhibition
Settings: 10 µM; incubation time 18 h
Protocol: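 CLSI broth microdilution: 5x10^4 CFU of Streptococcus suis (strain P1/7 or HE06) incubated with 10 µM Pathogen Box compound in cation-adjusted Mueller Hinton broth, 37 °C, 5% CO2, 18 h. Growth read as OD600 and expressed as percent of the DMSO-treated control (100%); mean ± SD of three independent experiments.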

Row | SMILES | percent growth
1 | COc1ccccc1C(C)NCC(=O)Nc1cc(C(F)(F)F)ccc1Cl (stereo not given) | 86.8 ± 5.4%
2 | CC(C)(C)c1cnc(NC(=O)c2ccccc2O)s1 | 19.7 ± 28%
3 | O=C1N(Cc2cc3ccccc3s2)CC2CN(Cc3ccccc3)CCN12 (stereo not given) | 82.2 ± 8%
4 | O=C(Nc1c(O)cccc1-c1nc2c(C(=O)O)cccc2o1)c1cc(-c2ccccc2)on1 | 61.5 ± 26%
5 | CC(C)(C(=O)Nc1ccc(F)cc1)n1cc(-c2ccccc2F)cn1 | 106 ± 22%
6 | CCOC(=O)NC(=O)c1ccsc1NC(=O)c1nc2ccccc2s1 | 0.167 ± 0.2%
7 | Cc1ccc(C(=O)Nc2ccc(S(=O)(=O)O)c3cc(S(=O)(=O)O)cc(S(=O)(=O)O)c23)cc1NC(=O)c1cccc(NC(=O)Nc2cccc(C(=O)Nc3cc(C(=O)Nc4ccc(S(=O)(=O)O)c5cc(S(=O)(=O)O)cc(S(=O)(=O)O)c45)ccc3C)c2)c1 | 78.7 ± 8.8%
8 | COc1ccccc1OCCCCn1c(C2CC2)nc2ccccc21 | 102.6 ± 0.9%
9 | Cc1cccc(NC(=O)c2cc(S(=O)(=O)N(C)c3ccc(F)cc3)ccc2Cl)n1 | 111 ± 31%
10 | Cc1nnc(NCc2cccc(Cl)c2)c2ccccc12 | 80.1 ± 8.7%
11 | NS(=O)(=O)c1cncc(-c2ccc3nccc(-c4cn[nH]c4)c3n2)c1 | 102 ± 33%
12 | CCCS(=O)(=O)N1CCC(CO)(Cc2ccccc2C(F)(F)F)CC1 | 99.2 ± 19%
13 | FC(F)(F)c1cccc(-c2nc3c(NCc4ccncc4)nccc3[nH]2)c1 | 90.4 ± 20%
14 | COc1ccc(C(=N)N)cc1-c1cn(-c2ccc(C(=N)N)cc2)nn1 | 105 ± 42%
15 | CCc1ccc([C@@H]2C[C@H](C(F)(F)F)n3ncc(C(=O)NCc4ccc(OC)cc4)c3N2)cc1 | 92.3 ± 12%
